Test results: PubChem BioAssay (Tox21)
Where “and” joins values, the source holds several entries; their conditions need not be identical. Identical values can stand only once. Records with an inconclusive call do not appear. Entries that show only a call come without a potency. Some compounds were tested as several samples or in several runs, with calls that do not always agree. Calls of active or inactive are those of the source. Unless noted, calls follow the shape of the dose curve; as a rule, active = well fitted curve in the direction sought with a large enough effect in the repeat runs; inconclusive = weak or mixed curves; inactive = no such curve, though single readings can be large; an effect the other way counts as inactive or inconclusive.

What was measured:
[1] = biological target: Aryl hydrocarbon receptor (Homo sapiens) (UniProt P35869); assay: qHTS assay to identify small molecule that activate the aryl hydrocarbon receptor (AhR) signaling pathway (AID 743085); also: nearly all actives have a fitted effect of over 15% in size; also: potency is read from the fitted curve at half-maximal effect;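 as to activation: HG2L7.5c1 human HepG2 liver cells with stably integrated DRE-driven firefly reporter; series mostly up to about 70 µM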
Chain of Aryl hydrocarbon receptor (Homo sapiens) (P35869 whole entry, looked up): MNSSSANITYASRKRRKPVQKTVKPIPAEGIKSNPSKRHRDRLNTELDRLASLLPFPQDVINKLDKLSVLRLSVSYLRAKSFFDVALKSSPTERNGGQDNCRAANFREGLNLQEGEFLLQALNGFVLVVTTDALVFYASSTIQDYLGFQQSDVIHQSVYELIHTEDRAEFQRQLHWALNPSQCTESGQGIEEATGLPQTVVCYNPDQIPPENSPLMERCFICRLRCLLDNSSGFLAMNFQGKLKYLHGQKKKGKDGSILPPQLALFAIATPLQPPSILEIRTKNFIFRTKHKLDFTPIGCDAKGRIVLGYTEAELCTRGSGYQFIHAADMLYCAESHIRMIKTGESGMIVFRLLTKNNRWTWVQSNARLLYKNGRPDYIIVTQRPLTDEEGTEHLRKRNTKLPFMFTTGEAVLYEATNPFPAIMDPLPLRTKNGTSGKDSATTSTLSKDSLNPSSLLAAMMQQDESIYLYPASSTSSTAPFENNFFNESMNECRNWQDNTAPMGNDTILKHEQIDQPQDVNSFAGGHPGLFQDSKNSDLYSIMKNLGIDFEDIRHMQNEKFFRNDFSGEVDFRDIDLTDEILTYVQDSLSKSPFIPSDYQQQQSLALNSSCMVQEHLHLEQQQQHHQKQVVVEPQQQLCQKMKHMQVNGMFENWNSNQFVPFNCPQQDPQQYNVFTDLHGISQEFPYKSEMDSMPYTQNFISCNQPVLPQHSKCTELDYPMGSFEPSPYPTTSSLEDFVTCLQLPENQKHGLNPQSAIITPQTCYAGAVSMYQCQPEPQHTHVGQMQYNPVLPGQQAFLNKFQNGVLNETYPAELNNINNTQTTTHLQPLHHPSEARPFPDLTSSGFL
Summary of the method: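 Cell line HG2L7.5c1 (human hepatoma, 20× DRE-luc). Plated, 5 h 37C, compound/DMSO added, 24 h 37C. CellTiter-Fluor 30 min 37C → fluorescence; then ONE-Glo 30 min RT → luminescence.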

[2] = qHTS assay to identify small molecule that activate the aryl hydrocarbon receptor (AhR) signaling pathway - cell viability counter screen (AID 743086);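 also: HepG2 liver cells carrying the AhR DRE luciferase reporter; series mostly up to about 70 µM; nearly all actives have a fitted effect of over 45% in size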
Summary of the method: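 Cytotoxicity counter screen: CellTiter-Fluor signal (30 min, 37 C) in 4000 HepG2 cells/well carrying the DRE-luciferase reporter, following 24 h compound exposure at 37 C.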

[3] = biological target: Peroxisome proliferator-activated receptor gamma (Homo sapiens) (UniProt P37231); assay: qHTS assay to identify small molecule agonists of the peroxisome proliferator-activated receptor gamma (PPARg) signaling pathway (AID 743094; active = well fitted activation curve with a large enough effect in the signal ratio in the repeat runs, not every such curve was filed as active; the % refers to the signal ratio)
Chain of Peroxisome proliferator-activated receptor gamma (Homo sapiens) (P37231 whole entry, looked up): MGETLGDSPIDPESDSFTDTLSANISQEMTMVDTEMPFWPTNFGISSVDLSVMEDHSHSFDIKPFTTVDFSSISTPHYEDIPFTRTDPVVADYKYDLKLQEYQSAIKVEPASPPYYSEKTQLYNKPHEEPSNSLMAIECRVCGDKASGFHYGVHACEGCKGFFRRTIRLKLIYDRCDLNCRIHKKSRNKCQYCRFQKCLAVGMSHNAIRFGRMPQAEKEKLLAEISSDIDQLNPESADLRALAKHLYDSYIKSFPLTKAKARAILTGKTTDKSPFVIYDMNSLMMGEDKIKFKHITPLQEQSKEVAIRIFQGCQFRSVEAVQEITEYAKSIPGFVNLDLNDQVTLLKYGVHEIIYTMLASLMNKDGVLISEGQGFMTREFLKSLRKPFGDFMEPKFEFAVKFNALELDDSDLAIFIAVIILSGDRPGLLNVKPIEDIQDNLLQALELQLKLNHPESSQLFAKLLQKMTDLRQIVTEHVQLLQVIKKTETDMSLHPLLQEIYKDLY
Summary of the method: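 Cell-based bla reporter, HEK293H background, PPARg-driven UAS. Pre-incubation 5 h, 37C, 5% CO2. Compound 17 h, 37C. Substrate 1 h RT; fluorescence.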

[4] = biological target: Peroxisome proliferator-activated receptor gamma (Homo sapiens) (UniProt P37231); assay: qHTS assay to identify small molecule antagonists of the peroxisome proliferator-activated receptor gamma (PPARg) signaling pathway (AID 743191; calls by dose curve; also: series mostly up to about 63 µM; nearly all actives have a fitted effect of over 30% in size)
Summary of the method: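 Beta-lactamase reporter under UAS control in HEK293H PPARg-bla cells; compound treatment 17 h at 37C. Read-out: fluorescence intensity after 1 h room-temperature incubation with LiveBLAzer B/G FRET substrate.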

[5] = qHTS assay to identify small molecule antagonists of the peroxisome proliferator-activated receptor gamma (PPARg) signaling pathway - cell viability counter screen (AID 743194); also: nearly all actives have a fitted effect of over 55% in size
Summary of the method: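 Viability was measured as CellTiter-Glo luminescence in GeneBLAzer PPARg UAS-bla HEK293H cells. These cells had been exposed 17 h at 37 C to compounds together with rosiglitazone at 50 nM final, with the beta-lactamase readout taken in the same wells.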

[6] = qHTS assay for small molecule agonists of the antioxidant response element (ARE) signaling pathway - cell viability counter screen (AID 743203; calls by dose curve; also: nearly all actives have a fitted effect of over 55% in size)
Summary of the method: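 Measured in the same wells as the beta-lactamase ARE reporter, this read-out is CellTiter-Glo luminescence from HepG2 ARE-bla cells given compounds for 16 hrs.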

[7] = qHTS assay for small molecule activators of the heat shock response signaling pathway - cell viability counter screen (AID 743209); also: nearly all actives have a fitted effect of over 50% in size
Summary of the method: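 Same-well multiplex: after 2.5 h room-temperature incubation with LiveBLAzer B/G substrate and fluorescence reading, CellTiter-Glo reagent was added to HSE-bla HeLa cells that had received compound for 5 h at 37 C; luminescence read after 30 min.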

[8] = qHTS assay to identify small molecule agonists of the peroxisome proliferator-activated receptor delta (PPARd) signaling pathway - cell viability counter screen (AID 743211); also: nearly all actives have a fitted effect of over 55% in size; also: potency is read from the fitted curve at half-maximal effect
Summary of the method: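 HEK293H PPARd-bla, 3000 cells/well; 5 h preincubation 37C/5% CO2; cpd in DMSO, 17 h 37C; B/G FRET substrate 2 h RT; CellTiter-Glo 30 min RT, luminescence.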

[9] = biological target: Peroxisome proliferator-activated receptor delta (Homo sapiens) (UniProt Q03181); assay: qHTS assay to identify small molecule agonists of the peroxisome proliferator-activated receptor delta (PPARd) signaling pathway (AID 743212; calls by dose curve;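 also: HEK293H cells with PPARd UAS beta-lactamase reporter GeneBLAzer system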)
Chain of Peroxisome proliferator-activated receptor delta (Homo sapiens) (Q03181 whole entry, looked up): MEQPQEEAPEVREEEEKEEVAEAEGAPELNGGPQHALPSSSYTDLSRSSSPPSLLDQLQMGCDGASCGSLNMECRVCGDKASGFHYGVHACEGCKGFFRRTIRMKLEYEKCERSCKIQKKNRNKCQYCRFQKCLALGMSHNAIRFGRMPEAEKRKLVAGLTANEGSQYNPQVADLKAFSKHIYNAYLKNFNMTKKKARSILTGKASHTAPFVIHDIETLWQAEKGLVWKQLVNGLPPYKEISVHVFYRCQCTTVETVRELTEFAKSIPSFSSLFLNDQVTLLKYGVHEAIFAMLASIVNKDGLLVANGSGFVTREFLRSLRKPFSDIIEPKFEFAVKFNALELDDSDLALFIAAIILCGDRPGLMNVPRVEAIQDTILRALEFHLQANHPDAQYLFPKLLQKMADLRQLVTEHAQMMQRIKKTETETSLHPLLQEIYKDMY
Summary of the method: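 Beta-lactamase reporter readout: a ratiometric FRET signal from the LiveBLAzer substrate after 2 h at room temperature. Compound exposure at 37 °C in PPARδ-bla HEK293H cells driven by an upstream activator sequence.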

[10] = biological target: Peroxisome proliferator-activated receptor delta (Homo sapiens) (UniProt Q03181); assay: qHTS assay to identify small molecule antagonists of the peroxisome proliferator-activated receptor delta (PPARd) signaling pathway (AID 743215; active = well fitted inhibition curve with a large enough effect in the signal ratio in the repeat runs, not every such curve was filed as active; the % refers to the signal ratio;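 also: cells stimulated with agonist L165041 at 300 nM final during compound exposure; series mostly up to about 62 µM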)
Summary of the method: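 Fluorescence from cleaved LiveBLAzer B/G FRET substrate (2 h, room temperature) reports PPARd-driven beta-lactamase in HEK293H UAS-bla cells. Cells had been treated 17 h at 37 C with compound plus 300 nM final L165041.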

[11] = qHTS assay to identify small molecule antagonists of the farnesoid-X-receptor (FXR) signaling pathway - cell viability counter screen (AID 743221; active = well fitted cell-killing curve with a large enough effect in the repeat runs, not every such curve was filed as active; also: nearly all actives have a fitted effect of over 50% in size)
Summary of the method: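 Luminescence from CellTiter-Glo measures cytotoxicity in GeneBLAzer FXR-UAS-bla HEK 293T cells. Cells were exposed to compounds with 50 uM chenodeoxycholic acid (final) for 16 h at 37 C, in wells also used for the reporter readout.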

[12] = qHTS assay to identify small molecule agonists of the vitamin D receptor (VDR) signaling pathway - cell viability counter screen (AID 743224); also: nearly all actives have a fitted effect of over 50% in size; also: potency is read from the fitted curve at half-maximal effect
Summary of the method: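 In parallel with the bla FRET readout, cytotoxicity toward VDR-bla cells after 16 h compound exposure was assessed by CellTiter-Glo, with luminescence recorded after a 30 min room-temperature incubation.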

[13] = qHTS assay for small molecule activators of the heat shock response signaling pathway (AID 743210; active = well fitted activation curve with a large enough effect in the signal ratio in the repeat runs, with a control signal flat, not every such curve was filed as active; the % refers to the signal ratio; also: series mostly up to about 63 µM)
Summary of the method: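 Compound exposure lasted 5 h at 37 C in HeLa cells carrying a heat-shock-element-driven beta-lactamase reporter. Read-out: fluorescence intensity after 2.5 h room-temperature loading with LiveBLAzer B/G FRET substrate.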

[14] = qHTS assay to identify small molecule antagonists of the peroxisome proliferator-activated receptor delta (PPARd) signaling pathway - cell viability counter screen (AID 743213); also: nearly all actives have a fitted effect of over 50% in size; also: potency is read from the fitted curve at half-maximal effect
Summary of the method: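 PPARd-bla HEK293H cells (3000/well) got compound plus 300 nM L165041 agonist for 17 h at 37 C. Viability in the same wells came from CellTiter-Glo luminescence after 30 min at room temperature.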

[15] = biological target: Bile acid receptor (Homo sapiens) (UniProt Q96RI1); assay: qHTS assay to identify small molecule antagonists of the farnesoid-X-receptor (FXR) signaling pathway (AID 743217; active = well fitted inhibition curve with a large enough effect in the signal ratio in the repeat runs, not every such curve was filed as active; the % refers to the signal ratio)
Chain of Bile acid receptor (Homo sapiens) (Q96RI1 whole entry, looked up): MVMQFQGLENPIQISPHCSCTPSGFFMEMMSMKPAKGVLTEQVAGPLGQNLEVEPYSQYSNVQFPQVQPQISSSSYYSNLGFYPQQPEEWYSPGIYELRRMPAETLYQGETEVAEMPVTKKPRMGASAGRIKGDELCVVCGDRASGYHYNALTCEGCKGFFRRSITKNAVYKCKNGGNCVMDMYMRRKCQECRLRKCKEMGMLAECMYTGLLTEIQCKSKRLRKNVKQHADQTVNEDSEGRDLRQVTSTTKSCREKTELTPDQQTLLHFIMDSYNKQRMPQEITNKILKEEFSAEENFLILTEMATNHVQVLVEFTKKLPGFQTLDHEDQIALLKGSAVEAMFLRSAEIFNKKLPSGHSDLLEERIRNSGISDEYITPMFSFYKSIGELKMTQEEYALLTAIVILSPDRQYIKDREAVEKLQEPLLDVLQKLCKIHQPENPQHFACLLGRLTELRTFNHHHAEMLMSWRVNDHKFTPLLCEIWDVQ
Summary of the method: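 FRET fluorescence after 2 h room-temperature LiveBLAzer loading gives the readout. Prior step: FXR-bla HEK 293T cells, seeded and incubated 5 h, received test compounds plus 50 uM final CDCA for 16 h at 37 °C.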

[16] = qHTS assay to identify small molecule agonists of the farnesoid-X-receptor (FXR) signaling pathway - cell viability counter screen (AID 743218); also: nearly all actives have a fitted effect of over 45% in size
Summary of the method: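 Readout: CellTiter-Glo luminescence, 30 min RT, multiplexed after the FXR-bla FRET reading. HEK 293T FXR-UAS-bla cells received compound 5 h post-plating and were incubated 16 h at 37 C.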

[17] = biological target: Bile acid receptor (Homo sapiens) (UniProt Q96RI1); assay: qHTS assay to identify small molecule agonists of the farnesoid-X-receptor (FXR) signaling pathway (AID 743220; active = well fitted activation curve with a large enough effect in the signal ratio in the repeat runs, not every such curve was filed as active; the % refers to the signal ratio)
Summary of the method: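 FXR-UAS-bla HEK 293T cells carrying a UAS-driven beta-lactamase reporter were plated for 5 h at 37C/5% CO2, then exposed to DMSO-dissolved Tox21 10K compounds for 16 h at 37C. A LiveBLAzer B/G FRET substrate was loaded for 2 h at room temperature before fluorescence reading.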

[18] = biological target: Vitamin D3 receptor (Homo sapiens) (UniProt P11473); assay: qHTS assay to identify small molecule agonists of the vitamin D receptor (VDR) signaling pathway (AID 743222; calls by dose curve)
Chain of Vitamin D3 receptor (Homo sapiens) (P11473 whole entry, looked up): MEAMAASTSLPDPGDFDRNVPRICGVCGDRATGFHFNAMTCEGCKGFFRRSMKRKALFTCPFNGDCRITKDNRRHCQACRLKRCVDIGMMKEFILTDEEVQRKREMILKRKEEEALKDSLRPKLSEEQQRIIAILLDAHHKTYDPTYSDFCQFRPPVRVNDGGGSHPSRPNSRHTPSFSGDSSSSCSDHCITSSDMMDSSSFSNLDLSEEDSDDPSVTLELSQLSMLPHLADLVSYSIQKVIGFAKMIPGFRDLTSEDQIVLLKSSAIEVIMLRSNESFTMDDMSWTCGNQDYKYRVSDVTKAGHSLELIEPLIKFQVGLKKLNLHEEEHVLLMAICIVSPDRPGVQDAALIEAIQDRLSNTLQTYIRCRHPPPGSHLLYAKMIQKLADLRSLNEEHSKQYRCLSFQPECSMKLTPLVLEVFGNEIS
Summary of the method: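 Following 4 h attachment at 37C, VDR-bla cells (2,000 per well) received DMSO-dissolved compounds or controls. After 16 h incubation, LiveBLAzer B/G FRET substrate was added and fluorescence read 2 h later at room temperature.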

[19] = qHTS assay for small molecule agonists of the antioxidant response element (ARE) signaling pathway (AID 743202; active = well fitted activation curve with a large enough effect in the signal ratio in the repeat runs, not every such curve was filed as active; the % refers to the signal ratio; also: potency is read from the fitted curve at half-maximal effect)
Summary of the method: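 After 16 hours of compound treatment at 37 C, HepG2 cells with a stably integrated ARE-driven beta-lactamase reporter were loaded 2 hours at room temperature with LiveBLAzer B/G FRET substrate and fluorescence intensity measured.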

[20] = biological target: Vitamin D3 receptor (Homo sapiens) (UniProt P11473); assay: qHTS assay to identify small molecule antagonists of the vitamin D receptor (VDR) signaling pathway (AID 743223; active = well fitted inhibition curve with a large enough effect in the signal ratio in the repeat runs, not every such curve was filed as active; the % refers to the signal ratio)
Summary of the method: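 Antagonist mode uses 1alpha,25-dihydroxyvitamin D3 at 3 nM final as stimulus. VDR-bla cells receive compounds in DMSO, incubate 16 h at 37C, then a beta-lactamase FRET substrate for 2 h at room temperature before fluorescence measurement.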

Compound	Potency [1]	Potency [2]	Potency [3]	Potency [4]	Potency [5]	Potency [6]	Potency [7]	Potency [8]	Potency [9]	Potency [10]	Potency [11]	Potency [12]	Potency [13]	Potency [14]	Potency [15]	Potency [16]	Potency [17]	outcome [18]	Potency [19]	outcome [20]
CCCCCCCCCCCCCCC[C@H](O)[C@@H](N)CO	inactive	inactive	inactive	inactive	inactive	inactive	inactive	inactive	inactive	inactive	inactive	inactive	–	–	–	–	–	–	–	–
CC1=C(C=O)C(C)(C)CCC1	inactive	inactive	inactive	inactive	inactive	inactive	inactive	inactive	inactive	–	inactive	inactive	inactive	inactive	inactive	inactive	inactive	inactive	–	–
Cc1oncc1C(=O)Nc1ccc(C(F)(F)F)cc1	1.14 µM (active) and 21.7 µM (active)	inactive	inactive	inactive	inactive	inactive	inactive	54.9 µM (active) and inactive	inactive	inactive	inactive	38.9 µM (active) and inactive	–	49 µM (active)	inactive	inactive	inactive	–	30.6 µM (active)	–
Nc1ccc(S(=O)(=O)O)cc1	inactive	inactive	inactive	inactive	–	inactive	inactive	inactive	–	–	inactive	inactive	inactive	inactive	inactive	inactive	inactive	inactive	inactive	inactive
c1cnc2c(n1)CCCC2	inactive	inactive	inactive	inactive	inactive	inactive	inactive	inactive	inactive	–	inactive	inactive	inactive	inactive	–	inactive	–	inactive	inactive	inactive
CCOC(=O)/C=C/C(=O)O	inactive	inactive	inactive	–	inactive	inactive	inactive	inactive	inactive	inactive	–	inactive	inactive	inactive	–	–	–	inactive	9.69 µM (active)	inactive
CC1(C)C2=CCCC(C)(C)[C@]23CC[C@H]1C3	inactive	inactive	inactive	inactive	inactive	inactive	inactive	–	inactive	–	inactive	inactive	inactive	inactive	inactive	–	inactive	inactive	–	inactive
C[Si](NC1CCCCC1)(NC1CCCCC1)NC1CCCCC1	inactive	inactive	inactive	inactive	inactive	–	inactive	inactive	inactive	inactive	–	inactive	inactive	inactive	inactive	inactive	inactive	inactive	–	inactive
